The source of these data is publication PMC12136788.

T1: UNK ZnF1-6 (called full-length) (human, UniProt Q9C0B0 30-357)
T1 sequence: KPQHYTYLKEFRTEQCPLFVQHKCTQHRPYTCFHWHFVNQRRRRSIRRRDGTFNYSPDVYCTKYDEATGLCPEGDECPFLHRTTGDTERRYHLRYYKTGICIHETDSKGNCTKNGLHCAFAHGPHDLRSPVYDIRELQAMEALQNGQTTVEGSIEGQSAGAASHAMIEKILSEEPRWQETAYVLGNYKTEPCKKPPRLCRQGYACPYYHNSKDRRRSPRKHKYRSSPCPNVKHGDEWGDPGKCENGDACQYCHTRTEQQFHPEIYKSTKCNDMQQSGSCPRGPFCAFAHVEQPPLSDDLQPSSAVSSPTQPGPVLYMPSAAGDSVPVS

B1: chr15:76949589:76949706:+|3pUTR|ENSG00000117906|msi1_unk|total|mutant (ssRNA)
RNA: GGGAGUUCUACAGUCCGACGAUCAUAAAUUUUUGUUUUUGUUCUAAGCCGAUUUAAUUUGGGAACUGACAGGACAAUGUUUUCCGGUUCCGCAUUUUGUUUAAAAACCUUUAAAGAAACCUUCCGAAGGACUCCGACCUCACACAACAGAGGAUUGAGCAUCA
B2: chr7:38725943:38726055:-|3pUTR|ENSG00000006715|unk|total|mutant (ssRNA)
RNA: GGGAGUUCUACAGUCCGACGAUCGAAAUUUUGGGGUCCACCGUGAAUAUUUUGUUAUUUAUUUGUUUGGCUCAUUCUUUAUACCGUAAUGGAAACAUAAGUCCCGGAGUCCGAAAUGAAUUUUUCCGACCUCCGUAAAACCAUCAACAGAGGAUUGAGCAUCA
B3: ENSG00000168003:stop:overlap|stop_codon|ENSG00000168003|stop_codon|NA|stop_codon (ssRNA)
RNA: GGGAGUUCUACAGUCCGACGAUCCUGACAUCCCAGGGGCUGUAAGUGCCAACAUGACUGUGAAGGUAAGAGUUCUAGAUGGGUAGAAACUGACCGGUGGAGGGUGGGCUGGGCUUGUAGAAGUCUGUACCCAGGGGAGCCCCUCAACAGAGGAUUGAGCAUCA
B4: chr4:67617988:67618115:-|3pUTR|ENSG00000033178|unk|FALSE|unique (ssRNA)
RNA: GGGAGUUCUACAGUCCGACGAUCAAAUGUAGAAUGUUAAAAAUUAUUGCUAGGGUAGUCUUUUUUUUUUCCAGAAACCUAAUUAGGGUAUUAAAUUUUGUGUUUUUUUUGUUUUUUUUUUUUAAACAGAAGCAUGUUAUUUCACAACAGAGGAUUGAGCAUCA
B5: chr4:67617988:67618115:-|3pUTR|ENSG00000033178|unk|total|mutant (ssRNA)
RNA: B4 RNA with U29C, A30C, U50C, A51C, U55C, A56C, U83C, A84C
B6: chr4:168926953:168927063:+|3pUTR|ENSG00000129116|msi1_unk|total|mutant (ssRNA)
RNA: GGGAGUUCUACAGUCCGACGAUCCAAAAGAGUUUUCUAACAAGGUUAAUACCUCCGUUCUUAACAUUUUUUUUCUUUAUGUGCCGUGUUUUCAUGCUACCUUGGCCGGAAACUUAUUUACAAACCAUAUUAAAAGGCUAAUUUCAACAGAGGAUUGAGCAUCA
B7: chr11:69651733:69651797:+|3pUTR|ENSG00000110092|msi1_unk|FALSE|overlapping (ssRNA)
RNA: GGGAGUUCUACAGUCCGACGAUCAAAACAUUUUAAAAACAUAGAAAAAUUCAGCAAACCAUUUUUAAAGUAGAAGAGGGUUUUAGGUAGAAAAACAUAUUCUUGUGCUUUUCCUGAUAAAGCACAGCUGUAGUGGGGUUCUAGCAACAGAGGAUUGAGCAUCA
B8: chr4:168926953:168927063:+|3pUTR|ENSG00000129116|msi1_unk|FALSE|overlapping (ssRNA)
RNA: B6 RNA with C54U, C55A, C83U, C84A, C105U, C106A
B9: chr11:69651696:69651723:+|3pUTR|ENSG00000110092|msi1_unk|total|mutant (ssRNA)
RNA: GGGAGUUCUACAGUCCGACGAUCGAGGAUCCGGUUCCAUCCUUUACGUGUUUAAAAAAAAGCAUAAAAACAUUUUAAAAACACCGAAAAAUUCAGCAAACCAUUUUUAAAGCCGAAGAGGGUUUCCGGCCGAAAAACAUAUUCCAACAGAGGAUUGAGCAUCA
B10: chr4:138171112:138171219:-|3pUTR|ENSG00000151012|msi1|FALSE|unique (ssRNA)
RNA: GGGAGUUCUACAGUCCGACGAUCUUUUUUUUUUUCACAUCAGUUUGAUCAGGAAAGUGUAUAACACAUCUUAGAGCAAGAGUUAGUUUGGUAUUAAAUCCUCAUUAGAACAACCACCUGUUUCACUAAUAACUUACCCCUGAUCAACAGAGGAUUGAGCAUCA
B11: chr11:69651696:69651723:+|3pUTR|ENSG00000110092|msi1_unk|FALSE|overlapping (ssRNA)
RNA: B9 RNA with C30U, C31A, C83U, C84A, C112U, C113A, C125U, C126A, C129U, C130A
B12: chr2:16549458:16552935:-|three_prime_utr|ENSG00000197872|control|control|control (ssRNA)
RNA: GGGAGUUCUACAGUCCGACGAUCUUGCUACUGGAGUCCUUUAACAACAUCUAUAACGAUAAAAAAUUCCUAAUUGUUUGUGGUAGUAUUUUAAUUCUAGAUGUGUUAUCUCUCUGGGAAGUAUAGUUUAUAGAAACACAAAAUCAACAGAGGAUUGAGCAUCA
B13: chr3:23980279:23980388:+|3pUTR|ENSG00000174738|unk|FALSE|unique (ssRNA)
RNA: GGGAGUUCUACAGUCCGACGAUCUUUUUCUUUUCCAAUAUAAAGUUUGCUGAAUGUACAAGAAGAGUUUAUCACUUAGGAUAUAGAAUUUUUUUAGGGGUUGGGGGAGGGGAUCUGUUAGGAAACUGUUACCUAUAAACAAAGCAACAGAGGAUUGAGCAUCA
B14: chr1:6525536:6525637:-|3pUTR|ENSG00000162408|msi1|total|mutant (ssRNA)
RNA: GGGAGUUCUACAGUCCGACGAUCACAGUUUGUGUGCCAUUAAAACAGAGAUUCCUCAGAAAGUUCUUCAGGGACCUGGUUAUCCGAAUCAGGAUAAAAAUAAGGAAACUGGGGCCAUUACAAUGUACCGAGAAGGAAGGAAGACAACAGAGGAUUGAGCAUCA
B15: chr1:85021069:85021276:-|CDS|ENSG00000055732|control|control|control (ssRNA)
RNA: GGGAGUUCUACAGUCCGACGAUCGAUAUGUUUGCCACGUUUGCAAAAAUGCAGCAAAAAAGUUACUUAGUCUGGCUGUUUAGUAGAAUUUACCUCUACUCAUUCAUCAGCCUCUUUAUAUAUAUGAUUUUAAGUCUUUUCAUUCAACAGAGGAUUGAGCAUCA

Changes are numbered by the printed parent chain. In all, about 5,800 sequences were measured (“enrichment r”: median about 0.68, highest 2% from about 11 on). For the sample, the highest values were picked, then their nearest neighbours and some sequences at random.

This assay deals with T1, UNK ZnF1-6 (called full-length). In words: nsRBNS (natural sequence RNA bind-n-seq); RBNS binding buffer (assumed for nsRBNS): 25 mM Tris pH 7.5, 150 mM KCl, 3 mM MgCl2, 0.01% Triton X-100, 500 ug/ml BSA, 20 U/ml SUPERase-In, 4 C; UNK is unkempt and MSI1 is Musashi-1; names of the RNAs are library labels; protein concentration not given here; high values mean tight binding.
Regarding B1, the binding signal was determined as 0.382 enrichment R.
The same measure for B2: 0.419 enrichment R; for B3: 0.906 enrichment R; for B4: 28.1 enrichment R.
The value for B5 was 0.765 enrichment R.
The value for B6 was 1.12 enrichment R; that for B7 was 8.88 enrichment R; that for B8 was 20.1 enrichment R.
For B9, the binding signal was 0.444 enrichment R.
The value for B10 was 2.58 enrichment R; that for B11 was 13.5 enrichment R.
The same measure for B12: 4.45 enrichment R.
The same measure for B13: 3.03 enrichment R.
As to B14, the binding signal was found to be 0.553 enrichment R.
For the molecule B15, the binding signal came out at 1.95 enrichment R.
